Inconclusive results are not listed. Activity calls are given as the source filed them. Calls follow the shape of the dose curve; as a rule, active = well fitted curve in the direction sought with a large enough effect; inconclusive = small, poorly fitted or top-dose-only effect, or another doubt; inactive = no such curve, though single readings can be large; an effect the other way counts as inactive or inconclusive.

Assay [1] can be described thus: qHTS to identify inhibitors of the type 1 interferon - major histocompatibility complex class I in skeletal muscle: primary screen against the NCATS LOPAC collection (AID 1347405).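 Also: lytic HiBiT luminescence reporting HLA-B protein level.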 The procedure, abridged:
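Immortalized human C25cl48 myoblasts with HiBiT knocked into endogenous HLA-B*08:01 were stimulated with 4.0 ng/ml IFN-beta and given compounds in a 7-point, 1:4.3 titration from 46 uM final; after 24 hrs, lytic HiBiT luminescence was read.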

The nature of assay [2]: qHTS for inhibitors of adenylyl cyclases using a fission yeast platform: a pilot screen against the NCATS LOPAC library (AID 1347410). Summed up: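 S. pombe CHP2027 (AC9-GNAS-PDE4D2) carrying PKA-repressed fbp1-GFP, incubated 18 h at 30C in EMM with LOPAC compounds at up to 57 uM. GFP gain-of-signal read by laser scanning cytometry; DMSO negative control.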
The target of assay [3] is Single-stranded DNA cytosine deaminase (Homo sapiens) (UniProt Q9GZX7). Put plainly: Validation qHTS assay for inhibitors of Activation Induced Cytidine Deaminase (AID): AID signal (AID 1347429). Summed up:
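AID and UDG were combined and compounds added at final up to 114 uM, then DJC20/DJC23 FRET substrate was added for 4 hr at room temperature. NaOH was then added for 30 min before fluorescence was read at 540/590 nm.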

Assay [4] deals with Calcium and integrin-binding protein 1 (Homo sapiens) (UniProt Q99828). Put plainly: Validation qHTS for Identification of Calcium Integrin Binding protein 1 (CIB1) Competitor (AID 1508618). Summed up:
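CIB1-GST (1 uM final) incubated 15 min at room temperature with compounds (up to 114 uM), then FITC-labelled alphaIIb peptide (100 nM) added. FP read (Ex 480/Em 540) after 15 min, pH 7.4 buffer containing 5 mM CaCl2.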
(qHTS replaces the single test concentration by a dilution series.)

The nature of assay [5]: qHTS to identify inhibitors of the type 1 interferon - major histocompatibility complex class I in skeletal muscle: primary screen against the NCATS Pharmaceutical Collection (AID 1347407).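 Also: luminescence of HiBiT knocked into endogenous HLA-B as interferon-induced MHC class I level.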 The procedure, abridged: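 Immortalized human myoblasts (C25cl48) with HiBiT knocked into endogenous HLA-B*08:01 were stimulated with 4.0 ng/ml IFN-beta and treated with compounds ([…] top 46 uM) for 24 hrs at 37 C. HiBiT lytic luminescence read.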

Assay [6] deals with Protein phosphatase 1D (Homo sapiens) (UniProt O15297). Put plainly: RapidFire Mass Spectrometry qHTS Assay for Modulators of WT P53-Induced Phosphatase 1 (WIP1) (AID 1347424).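 Also: amount of dephosphorylated VEPPL-S-QETFS peptide product formed by WIP1; series mostly up to about 63 µM.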 The procedure, abridged:
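10 nM WIP1 + cpd, 1 h RT; + 2 uM VEPPL-pS-QETFS, 5 min RT; stop 0.5% formic acid; labelled product standard 1 uM; RapidFire MS. Buffer 50 mM Tris pH 7.5, 30 mM MgCl2, 1 mM TCEP.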

Assay [7] shares this target. Put plainly: Rhodamine-PBP qHTS Assay for Modulators of WT P53-Induced Phosphatase 1 (WIP1) (AID 1347425). The procedure, abridged:
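The read-out is the change in Rhodamine-PBP fluorescence (f1 - f0, ex 525/em 598 nm) as Pi is released, read each minute for 11 min. Final reaction: 5 nM WIP1, 10 uM phosphopeptide VEPPL-pS-QETFS, 10 uM Rh-PBP, 50 mM Tris-HCl pH 7.5, 30 mM MgCl2. Compound was preincubated with enzyme for 1 hour at room temperature.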

Assay [8] is described as follows: Primary qHTS for inhibitors of La Crosse Virus (LACV) - induced cell death in SH-SY5Y cells (AID 1508616).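 Also: top concentration of the series differs between compounds; higher means more rescue of cells from virus-induced death.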 The procedure, abridged:
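Luminescent ATP readout (ATPLite 1step, 5 min room temperature) measured rescue from LACV-induced death after 6 days of infection at 0.01 MOI; normalized to infected DMSO wells and uninfected DMSO wells.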

Assay [9] concerns the target Calcium and integrin-binding protein 1 (Homo sapiens) (UniProt Q99828). Put plainly: Primary qHTS for Identification of Calcium Integrin Binding Protein 1 (CIB1) Competitor (AID 1508620). Also: top concentration of the series differs between compounds. Summed up: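 CIB1-GST (1 uM final) and compound incubated 15 min at room temperature before adding FITC-alphaIIb peptide tracer (100 nM final). Competition for binding read by fluorescence polarization (ex 480, em 540) after another 15 min at room temperature.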

The nature of assay [10]: Secretion counterscreen for inhibitors of the SERCaMP assay screened against the NCATS CANVASS Library (AID 1347390).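 Also: light from luciferase secreted into medium read as a measure of general secretion; series mostly up to about 77 µM.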 Summed up: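 SH-SY5Y cells with constitutively secreted GLuc reporter, 1000 cells/well, treated 20 h at 37C with compounds at 0.001 - 77 uM final; secreted luciferase read as luminescence after coelenterazine; Brefeldin A as positive control.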
In general terms: A counterscreen serves to expose hits that act by an unwanted route or on another target.

A short description of assay [11]: qHTS for activators of Nrf2/ARE signaling pathway screened against the NCATS CANVASS Library (AID 1347391). Also: nearly all actives have a fitted effect of over 60% in size. Summed up: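 ARE-bla HepG2 beta-lactamase reporter cells, 2000 cells/well, were preincubated 5 h, then exposed to compounds (11-point series) for 16 h at 37C. CCF4 fluorescence (ex 405, em 460/530 nm) after 2 h at room temperature.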
Assay [12] can be described thus: qHTS for activators of dead-cell proteases activity screened against the NCATS CANVASS Library (AID 1347392).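 Also: luminescence from protease leaking out of membrane-damaged cells cleaving impermeant substrate; rising signal means more cytotoxicity.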 The procedure, abridged: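 Compounds are pin-transferred onto attached HepG2 cells, giving 11 final concentrations. After 5 h at 37C, AAF-aminoluciferin reagent is added and luminescence is recorded at room temperature.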
A short description of assay [13]: qHTS for inhibitors of ER calcium dysfunction: SERCaMP assay screened against the NCATS CANVASS Library (AID 1347393). Also: nearly all actives have a fitted effect of over 40% in size. Also: potency is read from the fitted curve at half-maximal effect. The procedure, abridged: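 Thapsigargin-induced ER calcium depletion drives GLuc-SERCaMP secretion from SH-SY5Y cells; compounds given 16 h beforehand were scored by lowered coelenterazine luminescence after 4 h challenge.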
Assay [14] in a line: Vero-766 cells viability qHTS against the NCATS CANVASS Library: Counterscreen for Zika virus inhibition assay (AID 1347394). Also: series mostly up to about 46 µM; nearly all actives have a fitted effect of over 60% in size. Summed up: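 Vero 766 cells (1000/well), without Zika virus, were exposed to compounds for 72 h at 37C. Viability was measured by CellTiter Glo luminescence. Media-only wells served as 100% inhibition.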
Assay [15] in a line: qHTS for inhibitors of Wild type Zika virus screened against the NCATS CANVASS Library (AID 1347396).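 Also: ATP luminescence of surviving cells so rescue from viral cell killing; series mostly up to about 46 µM.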 The procedure, abridged:
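Luminescent CellTiter Glo read-out of virus-induced cytotoxicity, 72 h post-infection, in Vero 766 cells. Compounds were tested at 11 concentrations; uninfected, vehicle-treated wells defined 100% inhibition.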

Assay [16] is described as follows: Viability qHTS for inhibitors of the SERCaMP assay screened against the NCATS CANVASS Library (AID 1347400). Also: series mostly up to about 92 µM; nearly all actives have a fitted effect of over 70% in size. The procedure, abridged: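 SH-SY5Y-GLuc SERCaMP MJH297-derived cells (1000 cells/well) were pre-incubated 4 h at 37C, then exposed to compounds for 48 h. Viability was read as CellTiter-Glo luminescence; bortezomib served as positive control.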
Assay [17] can be described thus: Redox Reaction Profiling qHTS: Assay Interference Panel against the NCATS CANVASS Library (AID 1347401). Summed up:
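Cell-free redox surrogate: 5 uM resazurin + 200 uM DTT, 50 mM HEPES pH 7.3/50 mM NaCl; cpds pinned, 11-pt qHTS; Ex525/Em598 read t0 and t=15 min, dark.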

Assay [18] has as its target Calcium and integrin-binding protein 1 (Homo sapiens) (UniProt Q99828). The assay can be described thus: Confirmatory qHTS for Identification of Calcium Integrin Binding Protein 1 (CIB1) Competitor (AID 1508617). Also: potency is read from the fitted curve at half-maximal effect; nearly all actives have a fitted effect of over 65% in size. Summed up: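 Compounds at up to 114 uM final met 1 uM GST-tagged CIB1 for 15 min at room temperature (HEPES pH 7.4, 5 mM CaCl2). FITC-labelled alphaIIb peptide, 100 nM, added; polarization read after 15 min more.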

The nature of assay [19]: Counterscreen qHTS for small molecule stabilizers of the endoplasmic reticulum resident proteome: GLuc-NoTag assay (AID 1508627).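 Also: SH-SY5Y cells given compound then 100 nM thapsigargin to empty ER calcium; series mostly up to about 76 µM.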 The procedure, abridged:
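Luminescence of Gaussia luciferase secreted into the medium (coelenterazine, 0.07x final, unlysed cells) was the read-out. Human SH-SY5Y neuroblastoma cells constitutively secreting untagged GLuc received compound for 19 h, then 100 nM thapsigargin for 4 h.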

Assay [20] in a line: qHTS to identify inhibitors of the type 1 interferon - major histocompatibility complex class I in skeletal muscle: primary screen against the NCATS Mechanism Interrogation Plate v5.0 (MIPE) Libary (AID 1347411). Also: nearly all actives have a fitted effect of over 65% in size. The procedure, abridged: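 Immortalized human C25cl48 myoblasts with HiBit knocked into endogenous HLA-B*08:01 were stimulated with 4.0 ng/ml IFN-beta and exposed to compounds (11-point 1:3 titration, top 46 uM final) for 24 hrs at 37 C; HiBiT lytic luminescence measured.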

Chain of Calcium and integrin-binding protein 1 (Homo sapiens) (Q99828 whole entry, looked up): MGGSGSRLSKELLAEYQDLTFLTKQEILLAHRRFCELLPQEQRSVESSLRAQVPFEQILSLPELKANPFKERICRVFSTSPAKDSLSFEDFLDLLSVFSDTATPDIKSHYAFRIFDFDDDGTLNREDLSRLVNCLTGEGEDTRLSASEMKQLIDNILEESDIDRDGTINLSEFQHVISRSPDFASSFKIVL
Chain of Protein phosphatase 1D (Homo sapiens) (O15297 whole entry, looked up): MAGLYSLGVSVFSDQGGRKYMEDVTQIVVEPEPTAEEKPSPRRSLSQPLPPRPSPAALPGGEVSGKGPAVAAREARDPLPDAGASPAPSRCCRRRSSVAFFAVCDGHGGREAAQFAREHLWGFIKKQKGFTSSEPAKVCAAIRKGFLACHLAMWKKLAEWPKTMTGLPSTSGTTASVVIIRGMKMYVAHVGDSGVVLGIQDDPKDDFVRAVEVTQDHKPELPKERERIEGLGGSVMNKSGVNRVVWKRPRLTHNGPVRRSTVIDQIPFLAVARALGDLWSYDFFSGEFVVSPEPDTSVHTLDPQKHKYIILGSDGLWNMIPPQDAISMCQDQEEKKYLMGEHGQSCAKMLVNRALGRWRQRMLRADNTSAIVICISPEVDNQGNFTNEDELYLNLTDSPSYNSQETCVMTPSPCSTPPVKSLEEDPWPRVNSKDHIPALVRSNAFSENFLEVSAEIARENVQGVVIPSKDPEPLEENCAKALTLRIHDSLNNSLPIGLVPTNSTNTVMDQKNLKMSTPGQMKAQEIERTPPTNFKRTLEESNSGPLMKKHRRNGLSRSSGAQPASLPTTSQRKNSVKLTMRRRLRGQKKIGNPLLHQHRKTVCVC
Chain of Single-stranded DNA cytosine deaminase (Homo sapiens) (Q9GZX7 whole entry, looked up): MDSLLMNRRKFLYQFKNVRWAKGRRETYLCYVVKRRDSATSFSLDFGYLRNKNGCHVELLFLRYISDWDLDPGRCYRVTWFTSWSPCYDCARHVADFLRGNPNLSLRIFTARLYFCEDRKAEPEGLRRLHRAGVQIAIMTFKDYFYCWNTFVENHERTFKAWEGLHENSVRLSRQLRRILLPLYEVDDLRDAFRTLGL

`COc1ccc(Cc2nccc3cc(OC)c(OC)cc23)cc1OC`: the Potency entry in assay [1] and in [3] was “inactive” each time. Further, the compound was called inactive in [2] and in assay [4].
`CC(C)NCC(O)COc1cccc2[nH]ccc12` (stereo unspecified): the Potency entry in assay [1], in [5], in assay [3] and in [9] was “inactive” throughout. In addition, the call in assay [2], in assay [6], in assay [7], in [8] and in assay [4] was inactive.
As for `O=c1cc(-c2ccccc2)oc2cc(O)c(O)c(O)c12`, the call in [10], in assay [11], in assay [12], in assay [14], in assay [15] and in [16] was inactive. Further, the Potency entry in assay [13] and in [17] was “inactive” throughout. Moreover, the Potency in [18] is 39.8 µM (active).
In the case of `CC1=C(/C=C/C(C)=C/C=C/C(C)=C/C(=O)Nc2ccc(O)cc2)C(C)(C)CCC1`, the Potency result in assay [5], in assay [3], in assay [9] and in [19] was “inactive” each time. Besides, the outcome in assay [2], in assay [7], in assay [8] and in assay [4] was inactive.
`CCN(CC)C(=O)c1ccc(O)c(OC)c1`: the Potency result in assay [1], in assay [5], in assay [3] and in assay [9] was “inactive” throughout. The compound was classed as inactive in assay [2], in [6], in assay [7], in assay [8] and in assay [4].
Consider `O=C1NCC2(CCN(CCc3ccccc3)CC2)O1`, for which the Potency result in assay [1], in [5], in assay [3] and in assay [9] was “inactive” each time. The outcome in assay [2], in assay [6], in assay [7], in assay [8] and in assay [4] was inactive.
Turning to `O=C(NCCN1CCOCC1)c1ccc(Cl)cc1`, the Potency entry in assay [1], in assay [5], in [3] and in assay [9] was “inactive” each time. Further, the call in assay [2], in assay [6], in [7], in assay [8] and in [4] was inactive.
`CCN(CC)CCOC(=O)c1ccc(N)cc1`: the Potency entry in assay [1], in [5], in assay [3], in [9] and in [19] was “inactive” in each case. For the same compound, the compound was classed as inactive in assay [2], in [6], in assay [7], in assay [8] and in assay [4].
`CN(C)CCC(c1ccccc1)c1ccccn1` (stereo unspecified): the Potency entry in assay [1], in assay [5], in [3], in assay [9] and in [19] was “inactive” throughout. Besides, the result in [2], in [6], in assay [7], in [8] and in [4] was inactive.
As to `COC(=O)[C@@H]1[C@H]2C[C@H]3c4[nH]c5ccccc5c4CCN3C[C@@H]2CC[C@@H]1O`, the compound was classed as inactive in [10], in [11], in assay [12], in [14], in assay [15] and in [16]. Besides, the compound was called inactive in [2], in assay [6], in assay [7] and in [8]. Moreover, the Potency in assay [13] is 30.5 µM (active). For the same compound, the Potency result in assay [17], in assay [1], in assay [5], in assay [20] and in [3] was “inactive” in each case.
`CC(=O)N[C@@H](CS)C(=O)O`: the Potency result in assay [1], in assay [5] and in [3] was “inactive” in each case. The compound was classed as inactive in assay [2], in assay [6], in [7], in [8] and in assay [4].

The record behind these values is PubChem BioAssay (NCATS).
